Consider 2 compounds from ChEMBL document CHEMBL1961873, “Compounds: GSK PKIS; Assays: Nanosyn kinase panel” (2012).

Test [1] has as its target Protein kinase C gamma type (Homo sapiens) (UniProt P05129). Particulars: at 1 µM.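 Also: each value is an averaged percent inhibition of the enzyme.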
Test [2] addresses T1, Protein kinase C iota type (Homo sapiens) (UniProt P41743).
T1 sequence (whole entry): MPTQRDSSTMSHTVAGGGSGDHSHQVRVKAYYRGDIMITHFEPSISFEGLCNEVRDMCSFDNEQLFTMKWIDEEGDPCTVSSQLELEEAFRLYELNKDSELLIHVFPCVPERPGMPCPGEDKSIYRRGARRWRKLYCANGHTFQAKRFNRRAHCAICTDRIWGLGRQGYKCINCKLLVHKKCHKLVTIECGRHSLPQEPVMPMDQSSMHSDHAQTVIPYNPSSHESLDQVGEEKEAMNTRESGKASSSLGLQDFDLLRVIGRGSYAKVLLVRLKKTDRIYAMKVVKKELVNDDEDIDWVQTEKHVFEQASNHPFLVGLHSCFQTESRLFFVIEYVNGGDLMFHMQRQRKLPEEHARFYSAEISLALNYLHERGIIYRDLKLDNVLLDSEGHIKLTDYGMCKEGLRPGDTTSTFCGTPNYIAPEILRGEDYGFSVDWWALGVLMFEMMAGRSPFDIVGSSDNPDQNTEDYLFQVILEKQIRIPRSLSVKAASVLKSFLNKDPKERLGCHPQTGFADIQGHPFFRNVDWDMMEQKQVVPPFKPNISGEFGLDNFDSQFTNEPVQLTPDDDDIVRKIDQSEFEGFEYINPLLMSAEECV
Conditions: at 0.1 µM.

For test [3], the target named is T1, Protein kinase C iota type (Homo sapiens). Conditions: at 1 µM.
Test [4] deals with Protein kinase C theta type (Homo sapiens) (UniProt Q04759). Particulars: at 0.1 µM.
For test [5] the target is unchanged. Conditions: at 1 µM.
In test [6] the target is Protein kinase C beta type (Homo sapiens) (UniProt P05771). Particulars: at 0.1 µM.
For test [7] the target is unchanged. Conditions: at 1 µM.
Test [8] addresses T2, Serine/threonine-protein kinase D1 (Homo sapiens) (UniProt Q15139).
T2 sequence (whole entry): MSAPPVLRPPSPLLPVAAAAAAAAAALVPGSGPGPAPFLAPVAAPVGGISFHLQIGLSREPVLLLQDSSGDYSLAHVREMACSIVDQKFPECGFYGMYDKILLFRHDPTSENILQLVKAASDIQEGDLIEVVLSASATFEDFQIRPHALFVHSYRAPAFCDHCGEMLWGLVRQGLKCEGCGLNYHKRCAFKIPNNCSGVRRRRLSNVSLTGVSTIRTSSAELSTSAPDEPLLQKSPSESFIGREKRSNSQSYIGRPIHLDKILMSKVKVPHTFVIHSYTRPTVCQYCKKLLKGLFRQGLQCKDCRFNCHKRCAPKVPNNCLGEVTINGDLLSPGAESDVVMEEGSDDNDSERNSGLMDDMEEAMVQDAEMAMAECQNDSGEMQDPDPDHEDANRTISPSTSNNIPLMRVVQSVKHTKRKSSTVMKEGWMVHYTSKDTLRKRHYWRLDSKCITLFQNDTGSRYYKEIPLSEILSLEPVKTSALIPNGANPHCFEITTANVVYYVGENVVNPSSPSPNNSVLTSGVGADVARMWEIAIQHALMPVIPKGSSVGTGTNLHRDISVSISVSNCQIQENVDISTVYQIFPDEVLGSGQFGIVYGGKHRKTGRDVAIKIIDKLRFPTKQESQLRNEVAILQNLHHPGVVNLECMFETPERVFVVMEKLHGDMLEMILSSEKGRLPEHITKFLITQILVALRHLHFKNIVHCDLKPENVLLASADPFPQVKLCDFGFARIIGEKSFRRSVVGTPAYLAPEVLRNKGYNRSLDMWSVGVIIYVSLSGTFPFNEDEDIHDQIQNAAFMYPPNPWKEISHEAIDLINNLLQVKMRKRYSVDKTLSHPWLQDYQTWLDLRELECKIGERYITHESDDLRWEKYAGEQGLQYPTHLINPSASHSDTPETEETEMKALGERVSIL
Conditions: at 0.1 µM.

The target in test [9] is T2, Serine/threonine-protein kinase D1 (Homo sapiens). Conditions: at 1 µM.
Test [10] has as its target T3, Serine/threonine-protein kinase D2 (Homo sapiens) (UniProt Q9BZL6).
T3 sequence (whole entry): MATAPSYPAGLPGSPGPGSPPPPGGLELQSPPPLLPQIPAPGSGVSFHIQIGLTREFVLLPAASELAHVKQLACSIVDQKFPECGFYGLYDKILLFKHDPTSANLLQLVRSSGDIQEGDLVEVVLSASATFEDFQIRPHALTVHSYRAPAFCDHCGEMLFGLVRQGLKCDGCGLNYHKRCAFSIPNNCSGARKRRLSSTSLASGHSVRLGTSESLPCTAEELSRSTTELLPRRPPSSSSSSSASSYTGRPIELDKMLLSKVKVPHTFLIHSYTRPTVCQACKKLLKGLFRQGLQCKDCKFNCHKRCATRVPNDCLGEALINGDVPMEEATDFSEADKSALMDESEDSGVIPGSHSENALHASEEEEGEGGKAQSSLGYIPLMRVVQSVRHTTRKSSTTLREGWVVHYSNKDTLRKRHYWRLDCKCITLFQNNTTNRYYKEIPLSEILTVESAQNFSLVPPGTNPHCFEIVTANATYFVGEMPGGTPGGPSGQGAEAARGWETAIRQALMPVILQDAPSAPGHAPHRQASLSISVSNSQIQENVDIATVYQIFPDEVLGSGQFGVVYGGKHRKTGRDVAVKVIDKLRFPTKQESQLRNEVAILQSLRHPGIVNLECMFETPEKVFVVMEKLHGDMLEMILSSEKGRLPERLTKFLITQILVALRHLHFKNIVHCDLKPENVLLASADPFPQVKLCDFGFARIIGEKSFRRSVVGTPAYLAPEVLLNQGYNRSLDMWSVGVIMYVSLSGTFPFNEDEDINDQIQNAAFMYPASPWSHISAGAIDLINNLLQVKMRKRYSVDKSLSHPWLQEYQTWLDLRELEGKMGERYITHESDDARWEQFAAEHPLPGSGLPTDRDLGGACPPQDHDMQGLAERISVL
Conditions: at 0.1 µM.

For test [11], the target named is T3, Serine/threonine-protein kinase D2 (Homo sapiens). Conditions: at 1 µM.
The target in test [12] is T4, Serine/threonine-protein kinase D3 (Homo sapiens) (UniProt O94806).
T4 sequence (whole entry): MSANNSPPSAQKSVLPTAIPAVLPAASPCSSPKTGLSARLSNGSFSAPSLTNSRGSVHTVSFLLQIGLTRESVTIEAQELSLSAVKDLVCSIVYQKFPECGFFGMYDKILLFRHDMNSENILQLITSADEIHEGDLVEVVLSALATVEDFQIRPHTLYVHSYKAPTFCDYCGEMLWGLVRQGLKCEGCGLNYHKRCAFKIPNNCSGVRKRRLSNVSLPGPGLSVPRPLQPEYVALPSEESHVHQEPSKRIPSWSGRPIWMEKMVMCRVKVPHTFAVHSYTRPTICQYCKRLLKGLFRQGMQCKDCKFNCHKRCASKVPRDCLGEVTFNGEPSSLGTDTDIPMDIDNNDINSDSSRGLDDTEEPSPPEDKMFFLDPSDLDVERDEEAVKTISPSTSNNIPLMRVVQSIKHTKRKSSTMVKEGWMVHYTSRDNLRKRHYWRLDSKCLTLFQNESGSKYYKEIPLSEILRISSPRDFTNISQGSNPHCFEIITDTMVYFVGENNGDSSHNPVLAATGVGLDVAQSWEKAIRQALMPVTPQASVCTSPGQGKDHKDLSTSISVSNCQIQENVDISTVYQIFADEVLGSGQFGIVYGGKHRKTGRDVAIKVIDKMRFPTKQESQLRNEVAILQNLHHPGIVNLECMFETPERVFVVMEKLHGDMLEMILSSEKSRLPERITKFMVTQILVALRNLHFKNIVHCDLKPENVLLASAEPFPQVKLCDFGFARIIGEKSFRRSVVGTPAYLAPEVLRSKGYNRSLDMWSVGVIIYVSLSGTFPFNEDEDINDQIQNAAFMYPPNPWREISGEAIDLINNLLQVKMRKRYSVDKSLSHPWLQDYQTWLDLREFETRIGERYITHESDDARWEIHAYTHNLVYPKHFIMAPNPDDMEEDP
Particulars: at 0.1 µM.

Test [13] deals with T4, Serine/threonine-protein kinase D3 (Homo sapiens). Particulars: at 1 µM.
The target of test [14] is T5, cGMP-dependent protein kinase 1 (Homo sapiens) (UniProt Q13976).
T5 sequence (whole entry): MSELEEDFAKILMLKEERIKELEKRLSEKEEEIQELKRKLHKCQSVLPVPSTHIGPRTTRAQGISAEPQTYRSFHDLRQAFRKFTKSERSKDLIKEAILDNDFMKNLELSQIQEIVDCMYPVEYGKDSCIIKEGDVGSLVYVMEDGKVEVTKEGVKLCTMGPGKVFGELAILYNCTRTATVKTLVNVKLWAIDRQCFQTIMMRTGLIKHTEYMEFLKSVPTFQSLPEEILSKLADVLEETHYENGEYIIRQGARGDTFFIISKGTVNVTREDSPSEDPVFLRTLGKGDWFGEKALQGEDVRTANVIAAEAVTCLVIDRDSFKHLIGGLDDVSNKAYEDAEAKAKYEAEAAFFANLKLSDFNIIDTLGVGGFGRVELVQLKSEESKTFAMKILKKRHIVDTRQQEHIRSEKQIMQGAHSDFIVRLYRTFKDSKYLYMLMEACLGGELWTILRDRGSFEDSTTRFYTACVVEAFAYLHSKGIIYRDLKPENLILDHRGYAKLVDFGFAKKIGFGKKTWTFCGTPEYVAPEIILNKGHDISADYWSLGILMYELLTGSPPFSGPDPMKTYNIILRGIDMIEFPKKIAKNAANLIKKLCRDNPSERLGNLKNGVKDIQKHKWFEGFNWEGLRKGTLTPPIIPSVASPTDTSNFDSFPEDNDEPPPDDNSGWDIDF
Conditions: at 0.1 µM.

Test [15] addresses T5, cGMP-dependent protein kinase 1 (Homo sapiens). Conditions: at 1 µM.
The target of test [16] is T6, cGMP-dependent protein kinase 2 (Homo sapiens) (UniProt Q13237).
T6 sequence (whole entry): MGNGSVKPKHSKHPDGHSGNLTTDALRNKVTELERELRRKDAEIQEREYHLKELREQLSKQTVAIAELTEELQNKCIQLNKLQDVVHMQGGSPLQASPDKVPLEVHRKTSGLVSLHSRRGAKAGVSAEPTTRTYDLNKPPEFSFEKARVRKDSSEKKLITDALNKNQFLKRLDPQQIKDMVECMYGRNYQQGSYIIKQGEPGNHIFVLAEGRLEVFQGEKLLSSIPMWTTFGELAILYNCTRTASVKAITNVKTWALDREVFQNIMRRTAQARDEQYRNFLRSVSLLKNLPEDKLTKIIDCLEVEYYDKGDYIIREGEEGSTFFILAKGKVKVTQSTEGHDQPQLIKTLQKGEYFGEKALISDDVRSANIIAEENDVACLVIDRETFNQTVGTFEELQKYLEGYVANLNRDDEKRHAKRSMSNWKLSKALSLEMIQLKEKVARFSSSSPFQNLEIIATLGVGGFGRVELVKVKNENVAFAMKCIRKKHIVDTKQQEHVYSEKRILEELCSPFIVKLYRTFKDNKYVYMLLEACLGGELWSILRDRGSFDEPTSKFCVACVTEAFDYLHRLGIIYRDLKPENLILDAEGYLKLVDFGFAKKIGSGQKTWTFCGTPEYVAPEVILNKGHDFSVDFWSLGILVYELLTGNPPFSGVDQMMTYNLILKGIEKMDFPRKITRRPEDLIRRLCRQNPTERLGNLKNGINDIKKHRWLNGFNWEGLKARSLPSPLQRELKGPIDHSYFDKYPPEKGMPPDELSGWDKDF
Conditions: at 0.1 µM.

The target in test [17] is T6, cGMP-dependent protein kinase 2 (Homo sapiens). Conditions: at 1 µM.
Test [18] deals with T7, cAMP-dependent protein kinase catalytic subunit PRKX (Homo sapiens) (UniProt P51817).
T7 sequence (whole entry): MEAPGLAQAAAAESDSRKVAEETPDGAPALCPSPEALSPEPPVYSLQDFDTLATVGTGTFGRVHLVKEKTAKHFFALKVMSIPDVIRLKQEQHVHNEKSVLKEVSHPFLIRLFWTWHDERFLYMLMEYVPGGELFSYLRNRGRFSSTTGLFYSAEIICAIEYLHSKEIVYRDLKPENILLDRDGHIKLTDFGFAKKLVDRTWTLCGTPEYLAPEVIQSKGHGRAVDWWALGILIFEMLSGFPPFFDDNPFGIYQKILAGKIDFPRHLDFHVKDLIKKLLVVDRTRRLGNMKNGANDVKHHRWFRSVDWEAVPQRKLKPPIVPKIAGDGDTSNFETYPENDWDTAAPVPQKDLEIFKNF
Conditions: at 0.1 µM.

Test [19] addresses T7, cAMP-dependent protein kinase catalytic subunit PRKX (Homo sapiens). Particulars: at 1 µM.
Test [20] addresses Rho-associated protein kinase 1 (Homo sapiens) (UniProt Q13464). Particulars: at 0.1 µM.

The structures appear in SMILES notation.

Protein kinase C theta type (Homo sapiens), sequence (Q04759 whole entry, looked up): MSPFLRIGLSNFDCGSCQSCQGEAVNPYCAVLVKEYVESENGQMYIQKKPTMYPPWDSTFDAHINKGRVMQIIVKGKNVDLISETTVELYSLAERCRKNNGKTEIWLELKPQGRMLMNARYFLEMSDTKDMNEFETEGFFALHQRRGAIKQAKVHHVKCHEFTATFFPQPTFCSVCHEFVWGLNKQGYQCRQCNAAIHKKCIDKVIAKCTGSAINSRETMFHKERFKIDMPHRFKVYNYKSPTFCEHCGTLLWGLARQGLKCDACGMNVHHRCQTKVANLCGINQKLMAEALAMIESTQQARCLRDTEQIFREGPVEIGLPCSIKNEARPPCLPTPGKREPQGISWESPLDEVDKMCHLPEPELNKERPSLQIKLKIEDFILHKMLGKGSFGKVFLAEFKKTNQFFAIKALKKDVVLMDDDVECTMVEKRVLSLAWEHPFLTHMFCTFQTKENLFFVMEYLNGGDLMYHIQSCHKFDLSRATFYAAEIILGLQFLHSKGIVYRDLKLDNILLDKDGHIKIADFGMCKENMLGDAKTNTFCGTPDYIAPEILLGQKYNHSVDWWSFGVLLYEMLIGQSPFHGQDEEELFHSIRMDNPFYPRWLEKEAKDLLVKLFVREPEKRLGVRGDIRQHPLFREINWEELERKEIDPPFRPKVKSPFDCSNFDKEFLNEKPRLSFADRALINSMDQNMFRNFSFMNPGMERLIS
Protein kinase C beta type (Homo sapiens), sequence (P05771 2-671 limits assumed): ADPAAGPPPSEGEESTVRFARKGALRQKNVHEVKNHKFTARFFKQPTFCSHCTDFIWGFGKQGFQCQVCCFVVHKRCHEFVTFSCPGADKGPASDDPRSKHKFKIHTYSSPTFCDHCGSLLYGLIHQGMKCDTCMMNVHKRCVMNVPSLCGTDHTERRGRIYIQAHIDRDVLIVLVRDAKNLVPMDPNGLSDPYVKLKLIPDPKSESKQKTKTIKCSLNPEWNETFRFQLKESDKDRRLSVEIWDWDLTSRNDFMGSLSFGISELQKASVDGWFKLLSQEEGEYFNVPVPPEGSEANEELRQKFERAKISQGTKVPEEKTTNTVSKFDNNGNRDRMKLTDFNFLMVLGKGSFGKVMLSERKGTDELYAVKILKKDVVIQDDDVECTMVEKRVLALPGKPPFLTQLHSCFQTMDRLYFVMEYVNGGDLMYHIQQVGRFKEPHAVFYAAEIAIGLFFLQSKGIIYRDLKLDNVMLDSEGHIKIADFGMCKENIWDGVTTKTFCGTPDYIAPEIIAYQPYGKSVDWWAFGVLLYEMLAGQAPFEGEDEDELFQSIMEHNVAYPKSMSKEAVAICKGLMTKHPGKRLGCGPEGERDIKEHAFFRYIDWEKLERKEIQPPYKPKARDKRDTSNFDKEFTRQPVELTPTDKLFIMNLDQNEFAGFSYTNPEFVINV
Rho-associated protein kinase 1 (Homo sapiens), sequence (Q13464 2-1354 limits assumed): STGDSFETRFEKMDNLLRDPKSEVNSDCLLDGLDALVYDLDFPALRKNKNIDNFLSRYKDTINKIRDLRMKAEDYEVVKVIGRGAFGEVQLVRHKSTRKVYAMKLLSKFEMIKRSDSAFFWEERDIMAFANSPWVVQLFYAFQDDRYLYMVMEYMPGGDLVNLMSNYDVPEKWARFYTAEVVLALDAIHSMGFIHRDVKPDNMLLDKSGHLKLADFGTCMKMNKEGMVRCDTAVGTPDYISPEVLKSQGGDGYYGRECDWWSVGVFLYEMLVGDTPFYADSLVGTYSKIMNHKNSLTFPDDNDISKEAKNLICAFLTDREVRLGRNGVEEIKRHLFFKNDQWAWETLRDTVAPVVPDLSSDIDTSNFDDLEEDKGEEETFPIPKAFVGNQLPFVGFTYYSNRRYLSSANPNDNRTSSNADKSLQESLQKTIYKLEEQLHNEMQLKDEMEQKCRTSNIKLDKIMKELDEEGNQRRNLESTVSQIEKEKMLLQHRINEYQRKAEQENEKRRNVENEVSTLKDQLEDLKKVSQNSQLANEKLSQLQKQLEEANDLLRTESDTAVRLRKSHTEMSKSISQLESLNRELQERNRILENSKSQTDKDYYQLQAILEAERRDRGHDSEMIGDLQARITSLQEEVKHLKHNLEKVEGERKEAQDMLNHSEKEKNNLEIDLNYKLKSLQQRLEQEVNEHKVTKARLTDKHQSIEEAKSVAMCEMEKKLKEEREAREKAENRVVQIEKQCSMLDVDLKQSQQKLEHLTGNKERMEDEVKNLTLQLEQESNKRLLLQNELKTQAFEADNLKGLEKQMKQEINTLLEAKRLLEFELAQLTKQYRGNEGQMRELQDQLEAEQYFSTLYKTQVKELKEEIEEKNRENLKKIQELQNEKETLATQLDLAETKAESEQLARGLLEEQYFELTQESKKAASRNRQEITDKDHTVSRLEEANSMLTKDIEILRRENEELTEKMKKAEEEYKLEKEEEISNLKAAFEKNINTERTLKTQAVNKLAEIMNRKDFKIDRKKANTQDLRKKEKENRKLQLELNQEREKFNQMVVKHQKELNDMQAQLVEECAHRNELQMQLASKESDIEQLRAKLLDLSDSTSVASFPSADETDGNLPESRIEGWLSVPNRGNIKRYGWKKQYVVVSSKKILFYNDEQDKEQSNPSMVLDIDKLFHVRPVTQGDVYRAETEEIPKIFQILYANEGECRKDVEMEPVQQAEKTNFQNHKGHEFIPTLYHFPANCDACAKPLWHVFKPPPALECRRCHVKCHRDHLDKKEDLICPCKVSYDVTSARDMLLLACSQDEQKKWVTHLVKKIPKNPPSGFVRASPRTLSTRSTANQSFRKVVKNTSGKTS

The inhibition is the relative decrease from the control value, in per cent. Consider `COc1cc(C=NNc2ncnc3c2cnn3Cc2ccccc2)ccc1O`, for which the inhibition in test [1] is 2.96%; in test [2], -1.06%; in test [3] it was -0.54%; in [4] it was -1.05%; in [5], 1.99%; in test [6], -1.09%. Moreover, the inhibition is 1.44% in [7]; -4.01% in test [8]; -1.69% in [9]; -3.31% in [10]; 1% in test [11]; -4.03% in test [12]. The inhibition in test [13] is -1.04%; in [14], 0.15%; in test [15], 3.36%; in test [16], 0.26%; in [17], 4.01%; in test [18], 0.31%. Moreover, the inhibition in [19] stood at 5.24%; in [20] it was 1.47%.
Consider `COc1cccc(-n2ncc3c(N/N=C/c4ccncc4)ncnc32)c1`, for which the inhibition in [1] is 7.85%; in test [2], 3.39%; in test [3], 13.1%; in test [4], 2.97%; in [5] it was 5.71%; in [6] it was 2.37%. The inhibition amounted to 9.57% in test [7]; 4.37% in test [8]; 10.1% in test [9]; 4.75% in [10]; 9.06% in [11]; 5.79% in test [12]. Besides, the inhibition in [13] amounted to 9.03%; in test [14], 3.25%; in test [16] it was 1.96%; in test [17], 6.05%; in test [18] it was 1.85%; in test [19], 2.86%. Moreover, in [20], the inhibition was 2.51%.
